The structures appear in SMILES notation. “And” between values parts separate entries of the source, which are not always exact repeats. Equal entries are not always repeated. Among all 16,000 compounds or so, about 5,700 (36%) were called active. About 24% were inconclusive and are not listed. Calls follow the shape of the dose curve; as a rule, active = well fitted curve in the direction sought with a large enough effect; inconclusive = small, poorly fitted or top-dose-only effect, or effect the other way; inactive = no such curve, though single readings can be large or run the other way. The list shows a part of the results.

For orientation: AC50 means the concentration giving half of the maximal activity seen.
% is scaled to controls: 0 for no effect and ±100 for the full control effect.

For the test, the target named is Cytochrome P450 1A2 (Homo sapiens) (UniProt P05177). Put plainly: Cytochrome panel assay with activity outcomes. To be noted: recombinant CYP, pro-luciferin dealkylation, luminescence, p450-cyp1a2; series mostly up to 57.1 µM.
Chain of Cytochrome P450 1A2 (Homo sapiens) (P05177 whole entry, looked up): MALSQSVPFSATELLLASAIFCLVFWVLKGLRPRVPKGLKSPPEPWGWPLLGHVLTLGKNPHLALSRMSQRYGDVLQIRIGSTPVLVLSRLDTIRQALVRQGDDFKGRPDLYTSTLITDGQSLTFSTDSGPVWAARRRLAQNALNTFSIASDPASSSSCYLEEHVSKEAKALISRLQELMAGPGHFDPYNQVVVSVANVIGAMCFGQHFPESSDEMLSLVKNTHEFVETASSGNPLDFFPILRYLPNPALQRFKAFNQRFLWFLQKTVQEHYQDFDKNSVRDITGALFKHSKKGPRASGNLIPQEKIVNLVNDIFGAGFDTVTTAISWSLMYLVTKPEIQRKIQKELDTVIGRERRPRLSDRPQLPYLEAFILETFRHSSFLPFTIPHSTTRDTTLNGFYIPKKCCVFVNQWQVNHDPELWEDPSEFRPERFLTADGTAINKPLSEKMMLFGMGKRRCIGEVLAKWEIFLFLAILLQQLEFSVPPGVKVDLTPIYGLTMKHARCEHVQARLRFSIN
For the compound `FC(F)(F)c1nc(SCc2ccc(Cl)cc2)n[nH]1`, the activity, negative = inhibition is -18.8% [at 2.29 µM] (inactive).
For `COc1ccc(C2/C(=C(/O)c3ccc(Cl)cc3)C(=O)C(=O)N2CCN2CCOCC2)c(OC)c1` (configuration not stated), the AC50 result is “inactive”.
Regarding `O=C1C[C@@H](O)[C@@H](O)[C@H]2[C@@H]3C(=O)N(c4cccc(Oc5ccccc5)c4)C(=O)[C@@H]3CC[C@H]12`, the activity, negative = inhibition was 0.387% [at 11.4 µM] (inactive) and -5.49% [at 11.4 µM] (inactive).
Turning to `Cc1ccc([C@@]2(C)CC/C(=N/N=C3\CC[C@](C)(c4ccc(C)c(C)c4)c4cc(C)c(C)cc43)c3cc(C)c(C)cc32)cc1C`, the activity, negative = inhibition is -12.4% [at 11.4 µM] (inactive).
Regarding `NCC1CCC(C(=O)O)CC1` (configuration not stated), the activity, negative = inhibition is -3.69% [at 25.6 µM] (inactive).
On the same count and under the same terms, the value for `COc1ccc(COC(=O)N/N=C2/C[C@@H](O)[C@@H](O)[C@@H]3[C@@H]4C(=O)N(c5cccc(Oc6ccccc6)c5)C(=O)[C@H]4CC[C@H]23)cc1` was 3.29% [at 11.4 µM] (inactive).
With `COC(=O)[C@@H]1CC[C@H](C)[C@@H](c2ccc(C)cc2)N1C(=O)c1ccc(/C=N\OCC[C@@H]2C=C[C@H](OC(C)=O)[C@H](COC(C)=O)O2)cc1`, the activity, negative = inhibition was -3.4% [at 11.4 µM] (inactive).
Regarding `Cc1nc2cnc(N3CCNCC3)nc2n(-c2ccccc2)c1=O`, the half-maximal activity concentration (AC50) is 10 µM (active).
Still for that read-out and setting: the value for `CC(=O)N1CCN(S(=O)(=O)c2ccccc2)C1c1ccccc1` (configuration not stated) was “inactive”.
On to `O=C(O)c1ccc(SSc2ccc(C(=O)O)cn2)nc1`, for which the AC50 is 3.16 µM (active).
Consider `CCOC(=O)Oc1c(OC)cc(C(=O)O[C@H]2C[C@H]3CN4CCc5c([nH]c6cc(OC)ccc56)[C@@H]4C[C@H]3[C@@H](C(=O)OC)[C@@H]2OC)cc1OC`, for which the activity, negative = inhibition is -4.49% [at 25.6 µM] (inactive).
In the case of `Cc1cc(-c2cc(-c3ccc(Cl)cc3)nc(N)c2C#N)co1`, the AC50 is 8.91 µM (active).
The same measure, in the same setting: next, `COc1ccc(C(=O)N/N=C/c2cccc3cccnc23)cc1`: 2 µM (active).
The same measure, in the same setting: the value for `NS(=O)(=O)c1cc(C(=O)O)cc(N2CCCC2)c1Oc1ccccc1` was “inactive”; that for `CN(C)S(=O)(=O)Oc1ccccc1C(=O)Nc1cccc(C(F)(F)F)c1` was 8.91 µM (active).
Turning to `CC(=O)OCC(=O)[C@]12OC(C)(C)O[C@@H]1C[C@H]1[C@H]3CC=C4C[C@@H](O)CC[C@]4(C)[C@H]3CC[C@]12C`, the activity, negative = inhibition was 4.12% [at 11.4 µM] (inactive).
In the case of `Cc1c(Cl)c(S(N)(=O)=O)cc(S(N)(=O)=O)c1NC(=O)c1ccc(Cl)cc1`, the activity, negative = inhibition is -2.26% [at 11.4 µM] (inactive).
In the case of `CCN1CCCC1Cn1cnc2c([nH]c3ccc(C)cc32)c1=O` (configuration not stated), the AC50 is 15.8 µM (active).
Same read-out and setting: next, `COC(=O)c1ccc(C(NC(=O)c2ccccc2)[C@]2(C)C[C@H]2C2CCCCC2)cc1` (some centres not stated): “inactive”.
Still for that read-out and setting: next, `COCCn1c(=O)c(-c2cccc(C#N)c2)nc2cnc(Oc3ccccc3)nc21`: 15.8 µM (active).
The same measure, in the same setting: the value for `O=C(NCc1n[nH]c(=S)n1-c1ccccc1)c1ccc(S(=O)(=O)N2CCOCC2)cc1` was “inactive”.
With `O=C(O)CCC(=O)CCC(=O)c1ccccc1`, the AC50 result is “inactive”.
For `CCOC(=O)c1cc2c(C)n(-c3ccc(C)cc3)c(C)c2ccc1=O`, the AC50 is 12.6 µM (active).
The same measure, in the same setting: next, `CCCCCCCNS(=O)(=O)c1cccc2c(Cl)cccc12`: 6.31 µM (active).
Same read-out and setting: the value for `C=CCn1c(C)c(C(C)=O)c(N2CCN(c3ccccc3)CC2)nc1=S` was “inactive”; that for `Cc1cccc(C)c1OC[C@H](C)N` was 2.51 µM (active) and 398 nM (active).
For `CN(Cc1ccccc1)c1nc(-c2ccc([N+](=O)[O-])cc2)nc2ccccc12`, the AC50 is 1.58 µM (active).
The same measure, in the same setting: the value for `Cc1cccn2c(=O)c(/C=N/O)c(N3CCCC3)nc12` was 0.891 µM (active); that for `Cc1noc(C)c1-c1cc(N(C)C)ncn1` was 3.16 µM (active); that for `CCCCCCC1CC(C)(/C(C)=N/NC(N)=O)OC1=O` (configuration not stated) was “inactive”.
Still for that read-out and setting: next, `Cc1ccc(C)n1N1C(=O)/C(=C\c2ccc(Cl)cc2)SC1=S`: 1.58 µM (active).
`COc1ccc(OC)c(Nc2nc(-c3cccc([N+](=O)[O-])c3)nc3ccccc23)c1`: the AC50 result is “inactive”.
On the same count and under the same terms, the value for `Cc1cccc(NC(=O)C23CCC(C)(C2Br)C3(C)C)c1` (configuration not stated) was 15.8 µM (active); that for `CN(C)c1ccc(-c2cncnc2NCc2ccccc2)cc1` was 1 µM (active).
Consider `O=C(O)c1ccc(S(=O)(=O)N=Nc2c(O)[nH]c3ccccc23)cc1`, for which the activity, negative = inhibition was -11.7% [at 11.4 µM] (inactive).
Still for that read-out and setting: the value for `O=C1[C@H]2[C@H]3[C@H](O)[C@H](O)C/C(=N/OC[C@@H](O)COCc4ccco4)[C@H]3CC[C@@H]2C(=O)N1Cc1ccc2c(c1)OCO2` was 6.71% [at 11.4 µM] (inactive).
In the case of `COc1ccccc1CN1C(=O)c2ccncc2C1=O`, the AC50 was 14.1 µM (active).
On the same count and under the same terms, the value for `O=[N+]([O-])/C=C/c1cn(Cc2ccccc2)c2ccccc12` was 3.55 µM (active); that for `Cc1cccc(N/C(=N\S(=O)(=O)c2ccccc2)C(F)(F)F)c1` was 14.1 µM (active).
Still for that read-out and setting: next, `O=C(Nc1ccccc1N1CCOCC1)c1cnccn1`: 4.47 µM (active); `Clc1ccccc1CNCC1CCC(CNCc2ccccc2Cl)CC1` (configuration not stated): “inactive”.
On to `C/C(CCc1ccc2c(c1)OCO2)=N\N=C1\NC(=O)CC(C(=O)Nc2ccccc2)S1` (configuration not stated), for which the AC50 is 15.8 µM (active).
Same read-out and setting: next, `COCCNC(=O)CSc1nc2cc(OC)c(OC)cc2c(=O)n1Cc1ccco1`: “inactive”.
Take `O=C(Oc1ccc(C(=S)N2CCOCC2)cc1Br)c1cc(Cl)ccc1Cl`: the AC50 result is “inactive”.
Still for that read-out and setting: next, `Cc1cnn(-c2ccc3nnc(-c4ccc(Cl)cc4)n3n2)c1`: 0.398 µM (active).
Regarding `CC1=NN(c2ccc(S(=O)(=O)O)cc2)C(=O)/C1=C\c1ccc(Cl)cc1`, the activity, negative = inhibition was -8.89% [at 2.29 µM] (inactive).
On the same count and under the same terms, next, `N[C@@H](Cc1c[nH]c2ccc([N+](=O)[O-])cc12)C(=O)O`: -10.4% [at 11.4 µM] (inactive).
Turning to `O=S(=O)(c1ccccc1)N1CCC[C@@]2(CCN(Cc3nccs3)C2)C1`, the AC50 is 15.8 µM (active).
Same read-out and setting: the value for `Cc1ccccc1-c1ccc2ncnc(-n3ccnc3)c2c1` was 0.794 µM (active); that for `CN1CCN(c2nc(-c3cccc(C#N)c3)nc3ccccc23)CC1` was 1.58 µM (active).
On to `COc1ccc(-c2ccc3c(n2)CCCN3C[C@H](O)CN2CCCc3nc(-c4ccc(Br)cc4)ccc32)cc1`, for which the activity, negative = inhibition was -3.07% [at 11.4 µM] (inactive) and -10.4% [at 11.4 µM] (inactive).
Regarding `COCC(=O)N1CCC2(CC1)CCN(c1cccc(-c3ccccc3)c1)CC2`, the AC50 is 5.01 µM (active).
On the same count and under the same terms, next, `Cc1cccc2c1OCC/C2=N\NC(=O)COc1ccccc1Cl`: 0.891 µM (active); `Cc1nc(SCC(=O)NCCc2ccc(Cl)cc2)nc(C)c1C`: 20 µM (active); `Fc1ccc(C(OCCCc2cnc[nH]2)c2ccc(F)cc2)cc1`: 0.1 µM (active).
On the same count and under the same terms, next, `c1ccc(SCc2nc3ccccc3[nH]2)cc1`: 11.2 µM (active); `C=CCC(C(=O)OC)(C(=O)OC)c1ccc([N+](=O)[O-])cn1`: “inactive”.

(Values after PubChem BioAssay AID1851 (National Center for Advancing Translational Sciences (NCATS), 2009).)
